According to PubChem BioAssay (EPA / NIEHS):
Several values for one entry are separate records, joined by “and”; a condition that tells them apart may be missing. Equal values may be shown once. Where a structure was tested more than once in an assay, its records may differ in their call. Activity calls are given as the source filed them. How the source made its calls: active means hit-call score of the fitted dose curve at least 0.9, where 1 is the maximum; inactive means score below 0.9.

Assays:
[1] = read-out: Tissue plasminogen activator (tPA), PLAT (gene 5327); assay: BSK_BE3C_tPA: BioMAP Diversity Plus: BE3C Assay for Tissue plasminogen activator (tPA) Biomarker Activity (AID 2283041); conditions: primary human bronchial epithelial cells; actives raise or lower the signal
Summary of the method: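 Primary human lung bronchial epithelial cultures receive test chemical; after 24 h, tPA is quantified by ELISA, and gain or loss of signal is fitted bidirectionally relative to DMSO baseline.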

[2] = read-out: Interleukin-8 (IL8), CXCL8 (gene 3576); assay: BSK_CASM3C_IL8: BioMAP Diversity Plus: CASM3C Assay for Interleukin-8 (IL8) Biomarker Activity (AID 2283042); conditions: primary human coronary artery smooth muscle cells; actives raise or lower the signal;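 further: IL-8 protein level quantified by ELISA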
[3] = read-out: Human Leukocyte Antigen - DR isotype (HLADR), HLA-DRA (gene 3122); assay: BSK_CASM3C_HLADR: BioMAP Diversity Plus: CASM3C Assay for Human Leukocyte Antigen - DR isotype (HLADR) Biomarker Activity (AID 2283043); conditions: primary human coronary artery smooth muscle cells; actives raise or lower the signal;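 further: cell-surface HLA-DR protein level quantified by ELISA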
[4] = read-out: Macrophage colony-stimulating factor (MCSF), CSF1 (gene 1435); assay: BSK_CASM3C_MCSF: BioMAP Diversity Plus: CASM3C Assay for Macrophage colony-stimulating factor (MCSF) Biomarker Activity (AID 2283044); conditions: primary human coronary artery smooth muscle cells; actives raise or lower the signal;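 further: M-CSF protein amount quantified by ELISA after 24 h exposure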
[5] = read-out: Low-density lipoprotein receptor (LDLR), LDLR (gene 3949); assay: BSK_CASM3C_LDLR: BioMAP Diversity Plus: CASM3C Assay for Low-density lipoprotein receptor (LDLR) Biomarker Activity (AID 2283045); conditions: primary human coronary artery smooth muscle cells; actives raise or lower the signal;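 further: LDLR protein level on the cell surface quantified by ELISA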
[6] = read-out: Monocyte Chemoattractant Protein-1 (MCP1), CCL2 (gene 6347); assay: BSK_CASM3C_MCP1: BioMAP Diversity Plus: CASM3C Assay for Monocyte Chemoattractant Protein-1 (MCP1) Biomarker Activity (AID 2283046); conditions: primary human coronary artery smooth muscle cells; actives raise or lower the signal;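 further: MCP-1 level quantified by ELISA 24 h after dosing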
[7] = BSK_CASM3C_Proliferation: Cell Proliferation Assessment in the BioMAP Diversity Plus: CASM3C Assay (AID 2283047); conditions: primary human coronary artery smooth muscle cells;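 further: sulforhodamine B total protein stain as relative cell number at 560 nm; sub-confluent cells exposed 48 h before staining; fitted both ways against DMSO so gain or loss of cell number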
[8] = read-out: Monokine induced gamma interferon (MIG), CXCL9 (gene 4283); assay: BSK_CASM3C_MIG: BioMAP Diversity Plus: CASM3C Assay for Monokine induced gamma interferon (MIG) Biomarker Activity (AID 2283048); conditions: primary human coronary artery smooth muscle cells; actives raise or lower the signal;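 further: MIG protein level measured by ELISA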
[9] = read-out: serum amyloid A (SAA), SAA1 (gene 6288); assay: BSK_CASM3C_SAA: BioMAP Diversity Plus: CASM3C Assay for serum amyloid A (SAA) Biomarker Activity (AID 2283049); conditions: primary human coronary artery smooth muscle cells; actives raise or lower the signal;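 further: SAA protein level quantified by ELISA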
[10] = BSK_CASM3C_SRB: Viability Assessment in the BioMAP Diversity Plus: CASM3C Assay (AID 2283050); conditions: primary human coronary artery smooth muscle cells;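 further: total protein by SRB staining as cytotoxicity measure in parallel cultures; cells exposed to compound for 24 h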
[11] = read-out: Thrombomodulin, THBD (gene 7056); assay: BSK_CASM3C_Thrombomodulin: BioMAP Diversity Plus: CASM3C Assay for Thrombomodulin Biomarker Activity (AID 2283051); conditions: primary human coronary artery smooth muscle cells; actives raise or lower the signal;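 further: thrombomodulin protein level measured by ELISA 24 h after dosing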
[12] = read-out: Tissue Factor, F3 (gene 2152); assay: BSK_CASM3C_TissueFactor: BioMAP Diversity Plus: CASM3C Assay for Tissue Factor Biomarker Activity (AID 2283052); conditions: primary human coronary artery smooth muscle cells; actives raise or lower the signal;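 further: cell surface tissue factor protein level read by ELISA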
[13] = read-out: Interferon-gamma inducible Protein 10 (IP10), CXCL10 (gene 3627); assay: BSK_hDFCGF_IP10: BioMAP Diversity Plus: hDFCGF Assay for Interferon-gamma inducible Protein 10 (IP10) Biomarker Activity (AID 2283053); conditions: primary human foreskin fibroblasts; actives raise or lower the signal
Summary of the method: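 Primary foreskin fibroblasts, human; 24 h compound exposure; IP-10 by ELISA; bidirectional fit vs DMSO.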

[14] = read-out: Urokinase-type plasminogen activator receptor (uPAR), PLAUR (gene 5329); assay: BSK_CASM3C_uPAR: BioMAP Diversity Plus: CASM3C Assay for Urokinase-type plasminogen activator receptor (uPAR) Biomarker Activity (AID 2283054); conditions: primary human coronary artery smooth muscle cells; actives raise or lower the signal;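 further: cell-surface uPAR protein level quantified by ELISA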
[15] = read-out: Vascular cell adhesion molecule 1 (VCAM1), VCAM1 (gene 7412); assay: BSK_CASM3C_VCAM1: BioMAP Diversity Plus: CASM3C Assay for Vascular cell adhesion molecule 1 (VCAM1) Biomarker Activity (AID 2283055); conditions: primary human coronary artery smooth muscle cells; actives raise or lower the signal;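 further: VCAM-1 protein level quantified by ELISA on the cells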
[16] = read-out: Collagen III, COL3A1 (gene 1281); assay: BSK_hDFCGF_CollagenIII: BioMAP Diversity Plus: hDFCGF Assay for Collagen III Biomarker Activity (AID 2283056); conditions: primary human foreskin fibroblasts; actives raise or lower the signal
Summary of the method: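 hDFCGF primary human dermal fibroblasts; 24 h chemical exposure; collagen III by ELISA; bidirectional curve fit vs DMSO baseline (gain or loss of signal).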

[17] = read-out: Epidermal growth factor receptor (EGFR), EGFR (gene 1956); assay: BSK_hDFCGF_EGFR: BioMAP Diversity Plus: hDFCGF Assay for Epidermal growth factor receptor (EGFR) Biomarker Activity (AID 2283057); conditions: primary human foreskin fibroblasts; actives raise or lower the signal
Summary of the method: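 hDFCGF system, primary human foreskin fibroblasts; compound 24 h; EGFR measured by ELISA; DMSO = negative control/baseline; bidirectional fitting.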

[18] = read-out: Interleukin-8 (IL8), CXCL8 (gene 3576); assay: BSK_hDFCGF_IL8: BioMAP Diversity Plus: hDFCGF Assay for Interleukin-8 (IL8) Biomarker Activity (AID 2283058); conditions: primary human foreskin fibroblasts; actives raise or lower the signal
Summary of the method: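 ELISA read-out of IL-8 from primary human foreskin fibroblast cultures taken 24 h after dosing; values are bidirectional fits relative to DMSO vehicle.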

[19] = BSK_hDFCGF_Proliferation: Cell Proliferation Assessment in the BioMAP Diversity Plus: hDFCGF Assay (AID 2283059); conditions: primary human foreskin fibroblasts;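 further: curves fitted for both rise and fall of signal versus DMSO baseline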
Summary of the method: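 Primary human foreskin fibroblasts, sub-confluent; […]; 10% TCA fix, 0.1% SRB stain, A560 total protein. Gain/loss fitted bidirectionally vs DMSO control.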

[20] = read-out: Macrophage colony-stimulating factor (MCSF), CSF1 (gene 1435); assay: BSK_hDFCGF_MCSF: BioMAP Diversity Plus: hDFCGF Assay for Macrophage colony-stimulating factor (MCSF) Biomarker Activity (AID 2283060); conditions: primary human foreskin fibroblasts; actives raise or lower the signal
Summary of the method: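 ELISA read-out of M-CSF in human dermal foreskin fibroblast cultures, 24 h after chemical dosing; gain or loss of signal fitted bidirectionally relative to DMSO baseline.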

Measured: AC50

ClC1=C(Cl)[C@]2(Cl)[C@H]3[C@H]([C@H]4C=C[C@H]3C4)[C@@]1(Cl)C2(Cl)Cl
active: [3] 5.83 µM | [7] 8.26 µM | [12] 0.266 µM | [16] 4.4 µM | [19] 8.76 µM | [20] 492 nM
inactive: all other assays above

COP(=S)(OC)Oc1c(Cl)cc(C)cc1Cl
active: [2] 0.213 µM | [7] 20 µM | [12] 5.88 µM | [16] 13.2 µM
inactive: all other assays above

C=C(C)C(=O)[O][Sn]([CH2]CCC)([CH2]CCC)[CH2]CCC
inactive: [17]
active: [1] 0.148 µM | [2] 0.359 µM | [3] 0.148 µM | [4] 0.326 µM | [5] 0.148 µM | [6] 0.292 µM | [7] 0.148 µM | [8] 1.03 µM | [9] 0.366 µM | [10] 0.148 µM | [11] 1.54 µM | [12] 1.15 µM | [13] 0.148 µM | [14] 0.391 µM | [15] 0.148 µM | [16] 0.374 µM | [18] 148 nM | [19] 0.15 µM | [20] 148 nM

COc1cc(OC)nc(NC(=O)NS(=O)(=O)c2ncccc2C(=O)N(C)C)n1
inactive: all assays above

NC(=O)O
inactive: all assays above

CCOP(=S)(OCC)Oc1ccc(S(C)=O)cc1 (centres undefined)
inactive: all assays above

COP(=S)(OC)Oc1ccc(Sc2ccc(OP(=S)(OC)OC)cc2)cc1
active: [1] 10 µM | [11] 12.6 µM | [19] 20 µM
inactive: all other assays above

O=Cc1cccc(Oc2ccccc2)c1
inactive: all assays above

COc1cc(-c2ccc(N)c(OC)c2)ccc1N
active: [7] 15 µM | [19] 13.2 µM and 4.28 µM | [20] 9490 nM
inactive: [1] | [2] | [3] | [4] | [5] | [6] | [7] | [8] | [9] | [10] | [11] | [12] | [13] | [14] | [15] | [16] | [17] | [18] | [20]

Nc1cccc2ccccc12
active: [5] 12.6 µM | [11] 15.2 µM | [13] 31.6 µM | [16] 27.1 µM | [19] 13.6 µM | [20] 20000 nM
inactive: all other assays above

O=[N+]([O-])c1ccc(O)c([N+](=O)[O-])c1
inactive: all assays above

O=S(=O)(c1ccc(Cl)cc1)c1ccc(Cl)cc1
inactive: all assays above

ClC1(Cl)C2(Cl)C3(Cl)C4(Cl)C(Cl)(Cl)C5(Cl)C3(Cl)C1(Cl)C5(Cl)C24Cl (centres undefined)
active: [5] 1.14 µM | [19] 0.572 µM
inactive: all other assays above

O=C(O)C(F)(F)C(F)(F)C(F)(F)C(F)(F)C(F)(F)C(F)(F)C(F)(F)C(F)(F)C(F)(F)C(F)(F)F
active: [1] 7.65 µM and 5.33 µM | [3] 19.1 µM | [11] 0.141 µM | [13] 6.56 µM and 4.76 µM and 4.7 µM | [16] 17.1 µM and 5.73 µM and 3.66 µM | [17] 835 nM and 906 nM | [18] 13.1 µM and 6.18 µM and 6.3 µM | [19] 4.01 µM and 2.28 µM and 2.17 µM | [20] 10.8 µM and 5.03 µM and 4.97 µM
inactive: [1] | [2] | [3] | [4] | [5] | [6] | [7] | [8] | [9] | [10] | [11] | [12] | [14] | [15] | [17]

C=CC(=O)OCCCCCC(C)C
inactive: all assays above

CC12CC1(C)C(=O)N(c1cc(Cl)cc(Cl)c1)C2=O (centres undefined)
inactive: all assays above

CN(C)N=O
inactive: all assays above

C[C@]12CCC(=O)C[C@@H]1CC[C@@H]1[C@@H]2CC[C@]2(C)[C@@H](O)CC[C@@H]12
inactive: all assays above

COP(=S)(OC)Oc1cc(Cl)c(Cl)cc1Cl
active: [3] 20 µM | [4] 3.97 µM | [7] 29.3 µM | [9] 20 µM | [15] 16.5 µM | [16] 20 µM
not listed: [20]
inactive: all other assays above

CC(=O)C(Cl)C(=O)N(C)C (centres undefined)
active: [1] 20 µM | [3] 10.1 µM | [4] 16.3 µM | [7] 35.5 µM | [12] 7.43 µM | [15] 12 µM | [16] 13.8 µM | [19] 26 µM
not listed: [20]
inactive: all other assays above

CCOP(=S)(OCC)SCSP(=S)(OCC)OCC
active: [13] 13.9 µM | [16] 10 µM | [19] 31.6 µM
inactive: all other assays above

CCOP(=S)(OCC)SCCS(=O)(=O)CC
inactive: all assays above
